CF NFkB inh – blocks PAF-induced NF-kB reporter in cystic fibrosis cells; KKLEB NF-kB-GFP reporter, GFP fluorescence overnight; hit rate 0.86% among 360,000; inhibition, % at 5 µM; AID 588850;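 active = at least 50% inhibition at 5 µM, scaled per plate between neutral and stimulator controls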;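 note: PAF is a Pseudomonas aeruginosa culture filtrate used as stimulus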
KKLEB tox – CF airway cell cytotoxicity counter-screen. activity change (cytotoxicity), % at 5 µM. hit rate 0.36% among 360,000. KKLEB CF airway cells viability, ATPlite luminescence, overnight; active compounds read low; cells stimulated with P. aeruginosa culture filtrate;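 active = corrected activity change at or below -50% at 5 µM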
TROY signal inh – blocks TROY-dependent signaling in reporter cells; AID 1347056; Q293 LMP1-TROYcd NF-kB luciferase reporter, 4 h; inhibition, % at 10 µM; hit rate 0.98% among 360,000;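 active = compounds whose plate-normalised and pattern-corrected inhibition of the luciferase reporter signal at the single screening dose is 50% or more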
Peg3 prom inh – inhibitors of Peg3 promoter; HeLa PEG-Prom luciferase reporter, luminescence, overnight; inhibition, % at 20 µM; hit rate 1.7% among 360,000;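 active = inhibition of at least 50% at 20 µM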
HIF-2a inh – inhibitors of HIF-2a; 786-0 RCC cells HIF-2a reporter, luciferase luminescence, overnight; inhibition, % at 18.8 µM; hit rate 0.72% among 360,000;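 active = inhibition of the luminescence signal of 40% or more relative to plate controls, in a single-dose primary screen at 18.75 µM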
TWEAK-Fn14 inh – inhibitors of TWEAK-Fn14 interaction signaling; hit rate 2% among 360,000; TWEAK-stimulated Fn14 reporter cells, luciferase luminescence, 8 h; inhibition, % at 10 µM; in the data active = inhibition above about 50%
A number is an active result; 0 = inactive; - = not tested or not shown. Only some compounds are listed: those with a hit (about 4% of all), similar ones and a draw of the others.

SMILES	CF NFkB inh	KKLEB tox	TROY signal inh	Peg3 prom inh	HIF-2a inh	TWEAK-Fn14 inh
Cc1cccc(C(=O)NCCc2ccccc2)c1	0	0	0	0	0	0
O=C(COC(=O)c1cc(Cl)ccc1O)NCCC1=CCCCC1	0	0	0	0	0	0
O=[N+]([O-])c1ccc(O)c(C=Nc2cccc3ccccc23)c1	0	0	0	0	0	0
O=C(Nc1ccc2c(c1)OCO2)c1cc(C2CCCN(C(=O)CCc3ccccc3)C2)on1 (stereo not given)	0	0	0	0	0	0
CCOC(=O)c1cc(NC(=O)Nc2cc(C)ccn2)c(C)nc1C	0	0	0	0	0	0
COc1ccccc1/C=C/C(C)=O	0	0	0	0	0	0
O=C(O)c1cccc(NC(=O)c2cccc(NC(=O)C3CCCO3)c2)c1 (stereo not given)	0	0	0	0	46.6	0
Cc1nc(SCc2cccnc2)[nH]c(=O)c1C	0	0	0	0	0	0
O=C1CN(CC(=O)NC2CCCc3ccccc32)CCN1 (stereo not given)	0	0	0	0	0	0
O=C(Nc1ccc(-c2nc3cc(Cl)ccc3o2)cc1)C1CCCO1 (stereo not given)	0	0	0	0	0	50
O=C(N/N=C/c1cc(Br)ccc1O)C(=O)Nc1ccccc1OC(F)(F)C(F)F	0	0	0	57	0	0
COc1cccc(C(NC(C)=O)c2nc(-c3csc4ccccc34)cs2)c1 (stereo not given)	0	0	0	0	0	0
COC(=O)c1ccc(COC(=O)CNC(=O)c2ccc(C)s2)cc1	0	0	0	0	0	0
CCCCN=C1NN=C(c2ccc3c(c2)OCCO3)CS1	0	0	62	0	0	70
N=c1n(CCO)c2ccccc2n1Cc1ccc(Cl)cc1	0	0	0	0	0	0
CCC(C)(C)NC(=O)CN(C(=O)CCC(=O)Nc1nccs1)c1ccc2c(c1)OCCO2	0	0	52	0	0	64
COc1cc(OC)c2c(-c3cccc(-c4ccc(C(C)=O)cc4)c3)cc(=O)oc2c1	55	0	56	0	0	77
COc1ccccc1NC(=O)CSc1nc2n[nH]c(C)c2c(=N)n1-c1ccccc1Cl	0	0	0	0	0	62
CCCCNC(=O)C1(C)CCN1C(=O)c1oc2ccccc2c1C (stereo not given)	0	0	0	0	0	0
CN(C)S(=O)(=O)c1ccc(SCC(=O)Nc2cccc(S(=O)(=O)N3CCCC3)c2)nc1	0	0	0	0	0	0
Cn1cnc2c1c(=O)n(Cc1cccc(Cl)c1)c(=O)n2C	0	0	0	0	0	0
COc1cccc(OCCSc2nnc3sc4ccccc4n23)c1	0	0	0	0	0	0
Cc1ccc(-c2nn(-c3ccccc3)cc2/C=C/C(=O)OCC(=O)NC2CC2)o1	0	0	56	0	0	0
CCOC(=O)c1c(-n2cccc2)sc2c1CCCC2=O	0	0	0	51.4	0	0
C#CCOCCOCCOCCNc1nc(N2CCN(C(=O)CCCCCCCCCCNC(=O)Cn3cc(CCCCCN)nn3)CC2)nc(N2CCN(C(=O)CCCCCCCCCCNC(=O)[C@H]([C@@H](C)CC)n3cc(CCCCCN)nn3)CC2)n1	0	0	0	95.5	0	0
SMILES	CF NFkB inh	KKLEB tox	TROY signal inh	Peg3 prom inh	HIF-2a inh	TWEAK-Fn14 inh
CCCc1ccc(Oc2coc3cc(OCC(=O)Nc4ccccc4C)ccc3c2=O)cc1	0	0	0	0	0	0
Cc1ccc(S(=O)(=O)N2CCCC2CNC(=O)C(=O)NC2CCCC2)cc1 (stereo not given)	0	0	0	0	0	0
CN(C)C1=NCCN1CCc1ccc(F)cc1	0	0	0	0	0	0
COCCn1c(SCC(=O)Nc2ccc(F)cc2)nc2c(oc3ccccc32)c1=O	0	-54	0	0	0	0
O=C(CSc1n[nH]c(-c2cccnc2)n1)Nc1ccccc1C(F)(F)F	0	0	0	0	0	0
O=C(CCCN1C(=O)/C(=C/c2cccs2)SC1=S)NNC(=O)c1ccc(F)cc1	0	0	0	0	45.7	0
CCC(C)c1ccc(NC(=S)NC2CCN(Cc3ccccc3)CC2)cc1 (stereo not given)	0	0	0	77.3	0	0
CCOC(=O)OCC(=O)C1(O)CCC2C3CCC4=CC(=O)CCC4(C)C3C(O)CC21C (stereo not given)	67.5	0	0	0	0	0
Cc1nn(-c2ccccc2)c2nc(N)c(C#N)c(-c3ccc(F)cc3)c12	0	0	0	91	0	0
Cc1cc(C(=O)N2CCN(c3cc(Cl)ccc3C)CC2)on1	0	0	0	0	0	0
Cc1nc(C(=O)Nc2ccccc2Cl)cc2c1[nH]c1ccccc12	0	0	0	85	0	0
CN(C)CCCNc1cc(O)c2ncccc2c1	0	0	0	81	0	0
N#Cc1c([N+](=O)[O-])cc([N+](=O)[O-])cc1S(=O)(=O)Cc1ccccc1	82	-62	52	98	94	0
CC(C)C[C@H](NC(=O)c1nc[nH]c1C(=O)NC(c1ccccc1)c1ccccc1)C(=O)OC(C)(C)C	0	0	0	84.2	0	0
O=CNc1cc(-c2ccc(C(=O)NC3CC3)cc2)cn2c(-c3ccccc3)cnc12	0	0	0	61	0	0
Cc1noc(C)c1NC(=O)Nc1ccc2c(c1)CC(=O)N([C@H](C)CO)C[C@@H](C)[C@H](CN(C)CC1CCCCC1)O2	0	0	0	0	0	0
O=c1cc(-c2ccccc2)[nH]n1-c1ccc([N+](=O)[O-])cc1	59	-55	0	0	0	0
CCc1ccc(-c2cc(C(=O)Nn3cnnc3)c3ccccc3n2)cc1	0	0	0	0	0	58.7
COc1ccc(-n2nc(C(=O)c3cccs3)cc(-c3nc4ccccc4[nH]3)c2=N)cc1	0	0	0	87	0	0
CC[n+]1c(/C=C/N(C)c2ccccc2)n(-c2ccccc2)c2ccc(-c3nc4ccccc4s3)cc21	92	-95	64	112	91	107
Oc1ccccc1-c1cc(C(F)(F)C(F)F)nc(-c2ccccc2)n1	0	0	0	0	0	0
COc1ccc(CN(C)C(=O)c2cc(S(=O)(=O)Nc3ccccc3F)ccc2C)c(OC)c1	0	0	0	0	0	53
O=C(Nc1ccccc1O)c1ccc2c(c1)C(=O)N(Cc1ccco1)C2=O	0	0	0	64	0	0
COc1ccccc1OCCNc1ccc(S(=O)(=O)N2CCCC2)cn1	0	0	0	0	0	0
CC(C)(C)C(=O)COC(=O)c1c2c(nc3ccccc13)CCC2	0	0	0	0	0	0
Cc1ccc2nc(-c3ccc(NC(=O)C4CCCO4)cc3)[nH]c2c1 (stereo not given)	0	0	0	0	0	70

Assay outcomes: PubChem, Sanford-Burnham Center for Chemical Genomics
